Hit rate of the full screen: of about 1,200 compounds, about 210 (18%) were called active. The list is a sample of the results. A number with no mark means an inactive call. Rule as the data show it: active = inhibition above about 30%; inactive = the rest.

These results are taken from PubChem BioAssay AID2069 (Sanford-Burnham Center for Chemical Genomics, 2009).

The nature of this experiment: HTRF signal interference by compounds, confirmation, artefact control for SUMOylation inhibitor project, biochemical, uHTS (AID 2069). The settings on record: HTRF interference counterscreen, fluorescence, at 35 µM, stronger effect = higher value. (In TR-FRET formats the signal depends on donor and acceptor labels being close together.)
For `Oc1ccc(Br)cc1CNc1cccc2cccnc12`, the inhibition (in general, the change of the read-out against control, counted positive when it falls) was -17.6%.

Take `CCCCn1c(NC(C)=O)c(C#N)c2nc3ccccc3nc21`: the inhibition was 33% (active).

Regarding `Nc1c(C(=O)NCc2ccco2)c2nc3ccccc3nc2n1CCc1ccc(F)cc1`, the inhibition was 23.6%.

`NC(=O)C1CCN(C2=C(NS(=O)(=O)c3ccccc3)C(=O)c3ccccc3C2=O)CC1`: the inhibition is -13.8%.

Regarding `O=C1C=C(Nc2ccccc2)c2ccccc2C1=O`, the inhibition is -24.5%.

For `COc1ccc(Br)cc1CNc1ccc(O)cc1`, the inhibition was -15.2%.

For `O=C(N/N=C/c1ccc([N+](=O)[O-])o1)c1cc(-c2ccc(-c3ccccc3)cc2)nc2ccccc12`, the inhibition is 4.6%.

In the case of `COCCNC(=O)c1c(N)n(CCCn2ccnc2)c2nc3ccccc3nc12`, the inhibition was 40% (active).

For `COc1ccc(-n2c(NC(=O)c3ccc(Br)o3)c(C#N)c3nc4ccccc4nc32)cc1`, the inhibition was 12.1%.

For the compound `O=[N+]([O-])c1ccc(C=Nc2ccc(Cl)c([N+](=O)[O-])c2)s1`, the inhibition was 6.5%.

As for `Cc1ccc(C(=O)O)cc1-c1ccc(/C=C2\SC(=O)N(CC(=O)Nc3ccc4c(c3)OCO4)C2=O)o1`, the inhibition is 23.6%.

Take `CN(C)c1cc(N/N=C\c2ccccc2)nc(N(C)C)n1`: the inhibition is 22.4%.

On to `N#Cc1c(-c2ccccc2)nc(SCC(=O)N2c3ccccc3Sc3ccccc32)[nH]c1=O`, for which the inhibition is 15.3%.

Turning to `Fc1ccc(NC(=S)Nc2ccc3nccnc3c2)cc1`, the inhibition is 7.9%.

Regarding `CC1=NN(c2ccc(C)cc2C)C(=O)C1C(c1cccc(O)c1)C1C(=O)N(c2ccc(C)cc2C)N=C1C` (centres undefined), the inhibition was -2.1%.

Turning to `COc1ccc2c(C)c(C(=O)NCC(C)O)oc2c1OC` (centres undefined), the inhibition is 38% (active).

As to `COc1cccc(Cn2cccc(NC(=O)NC3CCCCC3)c2=O)c1`, the inhibition was -4.4%.

On to `S=C(Nc1ccc(Cl)cc1)Nc1cccc2cnccc12`, for which the inhibition was 1.3%.

With `CCOC(=O)c1c(-c2ccccc2)oc2ccc(OC(C)C(=O)O)cc12` (centres undefined), the inhibition was 58.6% (active).

Turning to `CCC(NC(=O)Nc1ccc(O)cc1)(C(F)(F)F)C(F)(F)F`, the inhibition was -9.2%.

As to `Cc1cc2oc(C(=O)Nc3ccc(S(=O)(=O)Nc4nccs4)cc3)cc(=O)c2cc1Cl`, the inhibition was -9.2%.

Regarding `COc1ccc(-n2c(N)c(C(=O)NCc3ccco3)c3nc4ccccc4nc32)cc1OC`, the inhibition is 11.5%.

Consider `CC(C)(C)C1CCC2(CC1)Nc1cccc3cccc(c13)N2`, for which the inhibition is -2.5%.

On to `CN(C)c1cc(N/N=C/c2ccc(Cl)cc2)nc(N(C)C)n1`, for which the inhibition was 7%.

Take `Cc1ccc(NC(=O)Nc2cccn(Cc3c(F)cccc3Cl)c2=O)cc1`: the inhibition is 3.65%.

Take `Cc1c(Br)c(O)c(Br)c2sc(=O)oc12`: the inhibition was -25.6%.

For the compound `O=C(Nc1nnc(-c2ccccc2)o1)c1nc2ccccc2s1`, the inhibition was 11.1%.

Take `N#C/C(=C/c1ccc(-c2cc(C(=O)O)cc(C(=O)O)c2)o1)c1nc2ccccc2s1`: the inhibition was 13.9%.

Regarding `COCCNC(=S)Nc1ccc2nsnc2c1`, the inhibition was -1.2%.

As for `Cc1ccc(NC(=O)CN2C(=O)S/C(=C\c3cc(Cl)c(OCC(=O)O)c(Cl)c3)C2=O)cc1`, the inhibition was 19.7%.

`COc1cc2c(cc1OC)C(C)=NC1(CCCCC1)C2`: the inhibition is 31.6% (active).

As for `COc1ccc(/C=N/N=C2/CC(C)(C)Cc3n[nH]c(=O)cc32)cc1`, the inhibition is 0.85%.

In the case of `O=C1C=C(N2CCOCC2)c2ccccc2C1=O`, the inhibition was 51.9% (active).

Regarding `Cc1[nH][nH]c(=O)c1C(c1c(C)[nH][nH]c1=O)c1cn(C)c2ccccc12`, the inhibition was -22.4%.

Regarding `CCc1ccc(/C=C2/SC(=S)N(CCC(=O)Nc3ccc(C(=O)O)cc3)C2=O)cc1`, the inhibition was 8.2%.

Turning to `CC1CCN(Cc2cc(=O)oc3cc(O)c(Cl)cc23)CC1`, the inhibition was 50.5% (active).

Consider `Cc1nnc(Sc2cc(NCCCO)c([N+](=O)[O-])c3nonc23)s1`, for which the inhibition is -3.2%.

Consider `CCOCCCNC1=C(Cl)C(=O)c2ccccc2C1=O`, for which the inhibition was -7.4%.

Consider `CCN(CC)C(=O)c1sc2nc(-c3ccncc3)[nH]c(=O)c2c1C`, for which the inhibition is 47.2% (active).

For `CN(CCC#N)C(=O)COC(=O)c1c2c(nc3ccccc13)/C(=C/c1ccco1)CC2`, the inhibition was 36.5% (active).

As to `S=C(Nc1ccc2nc(-c3ccccn3)c(-c3ccccn3)nc2c1)N1CCOCC1`, the inhibition is 10.8%.

Turning to `COc1ccc(C)c2sc(NC(=O)c3cccc(N4C(=O)CCC4=O)c3)nc12`, the inhibition is 21%.

`N#Cc1c(-c2ccco2)cc(-c2cccnc2)nc1N`: the inhibition was 25.1%.

Take `O=C(Nc1ccccc1F)Nc1cc(S(=O)(=O)N2CCOCC2)ccc1N1CCCC1`: the inhibition is 6.3%.

`COc1ccc(-c2nc3ccc([N+](=O)[O-])cc3[nH]2)cc1`: the inhibition was 23.2%.

Regarding `Fc1cccc(Cl)c1C1Nc2cccc3cccc(c23)N1`, the inhibition was -14.8%.

Consider `CCOc1cc2c(C#N)c(N3CCOCC3)nc(N)c2c(N)n1`, for which the inhibition was 51.2% (active).

For the compound `O=C1CC(c2ccco2)CC(O)=C1C=Nc1cc(Cl)ccc1O` (centres undefined), the inhibition was -2.5%.

Turning to `CCCN(C(=O)c1cc2c(s1)CCC2)c1c(N)n(Cc2ccccc2)c(=O)[nH]c1=O`, the inhibition was -3.9%.

Take `COc1cccc(/C=N\NC(=O)C2=NNC(=O)C2C)c1O` (centres undefined): the inhibition was 24.4%.

As to `O=C(N/N=C/c1ccc(O)c2ncccc12)c1cccc(Br)c1`, the inhibition is -4.25%.

As for `COc1ccc(C2C(C(C)=O)=C(O)C(=O)N2C)c(OC)c1` (centres undefined), the inhibition is -3.35%.

For `CCCCn1c(NC(=O)c2ccc(Br)o2)c(S(=O)(=O)c2ccccc2)c2nc3ccccc3nc21`, the inhibition was 1.65%.

`Fc1ccc(NC(=S)Nc2cccc3ccccc23)cc1F`: the inhibition was -11.7%.

For `Nc1nnc(CC(=O)N/N=C/c2cc([N+](=O)[O-])cc(Br)c2O)s1`, the inhibition was 30% (active).

As for `CC(NC(=O)Nc1ccc(O)cc1)(C(F)(F)F)C(F)(F)F`, the inhibition is 1.45%.

Consider `Cn1c(C(=O)NCC2CCCO2)cc2c(=O)n3ccccc3nc21` (centres undefined), for which the inhibition was 51% (active).

`CCOC(=O)c1c2ccc(OCC(=O)NN)cc2n2ccccc12`: the inhibition was 29.6%.

As to `CC(C)Cn1c(N)c(C(=O)NCc2cccs2)c2nc3ccccc3nc21`, the inhibition was 25.2%.
